High-throughput results from PubChem.
RBX1-CUL1 inh = blocks human RBX1-Cullin-1 di-ubiquitin formation | in vitro K48 di-Ub FRET, acceptor:donor ratio, 45 min | P62877+Q13616 | 0.6% of 140,000 active | inhibition, % at 10 µM; in the data active = inhibition above about 25%
Each line names hits and unclear results; the compound was inactive in the other large screens. Only a selection was taken, and hits are over-represented in it overall.

Cc1noc(C)c1C(=O)Nc1c(C(C)C)cccc1C(C)C	none
COc1cccc(C(=S)NCS(=O)(=O)c2ccc(C)cc2)c1	none
O=c1cc(O)n2nc(SCc3ccccc3)nc2[nH]1	none
Cc1ccc(S(=O)(=O)Nc2ccccc2-c2ccccc2NS(=O)(=O)c2ccc(C)cc2)cc1	none
COc1ccc(S(=O)(=O)Nc2ccc(-c3cn4c(C)csc4n3)cc2)cc1	none
Cc1[nH]n(-c2ccccc2)c(=O)c1C(c1ccco1)c1c(C)[nH]n(-c2ccccc2)c1=O	none
CC1=NC(=S)NC(c2ccc(C)cc2)C1C(N)=O (stereo not given)	none
CCN=C1CC=C(Br)C=C(C(=O)/C=C/c2ccc(OC)c(OC)c2)C1=O	none
CCc1nc(C)c(C(=O)NC2CC(=O)N(CCCc3ccccc3)C2)o1 (stereo not given)	none
O=C(OCCOc1ccccc1)c1ccc(-c2ccccc2)cc1	none
Cc1cccc(N2CC(C(=O)N3CCCC(C)C3)CC2=O)c1 (stereo not given)	none
O=C1CC(CSc2nc3ccccc3[nH]2)=NC(=O)N1	none
COc1cc(/C=C2\C(=O)NN(c3ccccc3)C2=O)cc(Br)c1OCCCOc1ccc(C)cc1	none
Cc1cc(C(F)(F)F)n2nc(N)c(N=Nc3ccccc3)c2n1	none
C=CCc1cc(/C=C2/C(=O)NC(=S)N(c3ccc(F)cc3)C2=O)cc(OC)c1OCc1ccc(Cl)cc1Cl	none
CCCCN(CCCC)c1ccc(/C=C2\SC(=N)NC2=O)cc1	none
Cc1nc(N(C)C2CCCCC2)ncc1C(C)NCc1cnc[nH]1 (stereo not given)	none
O=C(O)Cn1cc(/C=C2\SC(=Nc3ccccc3)N(c3ccccc3)C2=O)c2ccccc21	RBX1-CUL1 inh 97
COc1cc2c(cc1OC)C(Cc1cccc(OC)c1OC)C(=O)N(C)CC2 (stereo not given)	none
Cc1ccc(Cn2nnc3c2C(=O)c2ccccc2C3=O)cc1	RBX1-CUL1 inh 65
O=C(O)c1cccc(NC(=O)c2ccc3c(c2)C(=O)N(C2CCCCC2)C3=O)c1	RBX1-CUL1 inh 26.5
Cc1cccc(NC(=O)Cn2nc(C(F)(F)F)c(Cl)c2C)c1Cl	none
CC1=NN(C)c2nc3c(c(=O)n(Cc4ccccc4F)c(=O)n3C)n2C1	none
O=C1CC(NCc2ccc(Cl)s2)CN1Cc1cccc(F)c1 (stereo not given)	none
O=C(Nc1cccc(C(F)(F)F)c1)C1(c2ccccc2)CC1(Cl)Cl (stereo not given)	none
CCC(CO)NC(=O)c1ccc(C)cc1 (stereo not given)	none
CC(C)(C)C(=O)N1CCN(c2ccc(NC(=O)c3cc4ccccc4o3)cc2)CC1	none
CC(C)C(NC(=O)c1ccco1)C(=O)N1CCN(c2ccccc2)CC1 (stereo not given)	none
CC(/C=C1\SC(=S)N(c2ccc(C(=O)O)cc2)C1=O)=C\c1ccccc1	RBX1-CUL1 inh 106.1
c1cnc(-n2ccnc2)c(CNC2CCCCCCC2)c1	none
O=C(/C=C/c1cc[n+](CC(=O)c2ccc3cccc4c3c2CC4)cc1)c1ccc2cccc3c2c1CC3	RBX1-CUL1 inh 87
N#Cc1c(-c2ccccc2)cc(-c2ccccc2)nc1SCCN1CCOCC1	RBX1-CUL1 inh 100
O=C(O)c1ccccc1SCCSc1nc2ccccc2o1	RBX1-CUL1 inh 33.8
COc1cc(/C=C2\C(=O)NN(c3ccccc3)C2=O)cc(Cl)c1OCCCOc1ccccc1	RBX1-CUL1 inh 93
Cc1c(CC(=O)NCCN(C)C)c2c(n1C1CCCCC1)CC(C)(C)CC2=O	none
Cc1cccc(NC(=O)c2ccccc2NC(=O)C2CC=CCC2C(=O)O)c1 (stereo not given)	none
CCOc1snc(Cl)c1C#N	none
CC(=O)c1sc2nc(N)c(C#N)cc2c1N	none
CC(=O)Oc1cc2c(C(=O)c3ccccc3)c(C)oc2c2ccccc12	none
CCOc1cc(/C=C2\C(=O)NN(c3ccccc3)C2=O)cc(Cl)c1OCCOc1cc(C)ccc1C	RBX1-CUL1 inh 44
CN=C1CC=C(Br)C=C(C(=O)/C=C/c2cccc(OC)c2)C1=O	RBX1-CUL1 inh 44.1
CC(C)N1CCNC(=O)C1CC(=O)N1CCC(Oc2ccccc2F)CC1 (stereo not given)	none
CCCCNC(=O)N1CCN(Cc2ccccc2)CC1	none
COc1ccccc1/C=C/C(=O)C1C=C(Br)C=CC(=O)C1=O (stereo not given)	none
O=C(c1ccc(Cl)cc1)c1oc2ccc(Cl)cc2c1-c1cnn(-c2ccccc2)c1	none
O=C(Oc1ccccc1C(=O)Oc1ccccc1)c1ccccc1	none
CC(=O)Nc1ccccc1OC(=O)c1ccco1	none
COC(=O)c1ccc(C(=O)OC)c(NC(=O)CN(C)C)c1	RBX1-CUL1 inh 51
COC(C(=O)N1CCc2c(cnc(C)c2CNC(=O)c2ccccc2SC)C1)c1ccccc1 (stereo not given)	none
CCN1CCN(CC(=O)N2CCCC(N3CCN(c4cccc(Cl)c4)CC3)C2)CC1 (stereo not given)	none
C(=C\c1ccccc1)/CNc1ccc(N2CCOCC2)cc1	none
Cc1ccc(Sc2cc(NS(=O)(=O)c3ccccc3)c3ccccc3c2O)cc1	RBX1-CUL1 inh 70
O=S(=O)(CNC(=S)c1ccccc1)c1ccccc1	RBX1-CUL1 inh 35
CCOC(=O)c1c(N=CC2C(=O)NC(=S)N(c3ccc(F)cc3)C2=O)sc2c1CCCC2 (stereo not given)	none
COc1cc(/C=C2/C(=N)N3N=C(c4ccco4)SC3=NC2=O)cc(OC)c1OC	none
Cc1ccc(C)n1-c1ccc(CC(=O)O)cc1	RBX1-CUL1 inh 67
O=C1c2ccccc2C(=O)c2c1nnn2Cc1ccc(F)cc1	none
CCCCS(=O)(=O)N1CCC(C(=O)Nc2ccccc2C)CC1	none
CCOc1cccc(CC2=NC(=O)N(CC(=O)Nc3cccc(C)c3)C2=O)c1O	none
